{"source": "paper PMC11062922", "about": "(Nature Chemical Biology, 2023)", "design_in_all_cases": "species or system human, MV4-11 + K-562 + COLO205 + SK-N-BE2 + OVCAR-8", "key": {"ACVR1B": {"tested_on": "ACVR1B", "details": "read-out: apparent Kd; compound concentrations:100 nM and 1000 nM (sheet 'Samples'); n = 1"}, "NQO2": {"tested_on": "NQO2", "details": "read-out: apparent Kd; compound concentrations:100 nM and 1000 nM (sheet 'Samples'); n = 1"}, "RIPK2": {"tested_on": "RIPK2", "details": "read-out: apparent Kd; compound concentrations:100 nM and 1000 nM (sheet 'Samples'); n = 1"}, "TESK2": {"tested_on": "TESK2", "details": "read-out: apparent Kd; compound concentrations:100 nM and 1000 nM (sheet 'Samples'); n = 1"}, "TGFBR1": {"tested_on": "TGFBR1", "details": "read-out: apparent Kd; compound concentrations:100 nM and 1000 nM (sheet 'Samples'); n = 1"}, "TGFBR2": {"tested_on": "TGFBR2", "details": "read-out: apparent Kd, n = 1"}, "ACVR1": {"tested_on": "ACVR1", "details": "read-out: apparent Kd, compound concentrations: 100 nM and 1000 nM (sheet 'Samples'), n = 1"}, "ACVR2B": {"tested_on": "ACVR2B", "details": "read-out: apparent Kd; compound concentrations: 100 nM and 1000 nM (sheet 'Samples'), CATDS: 0.106004759644949; n = 1"}, "AKT1": {"tested_on": "AKT1", "details": "read-out: apparent Kd; compound concentrations: 100 nM and 1000 nM (sheet 'Samples'), CATDS: 8.7869055703498899E-2; n = 1"}, "AKT2": {"tested_on": "AKT2", "details": "read-out: apparent Kd; compound concentrations: 100 nM and 1000 nM (sheet 'Samples'), CATDS: 9.9123908030557498E-2; n = 1"}, "DDR2": {"tested_on": "DDR2", "details": "read-out: apparent Kd; compound concentrations: 100 nM and 1000 nM (sheet 'Samples'), CATDS: 9.6979339213766697E-2; n = 1"}, "ERBB3": {"tested_on": "ERBB3", "details": "read-out: apparent Kd; compound concentrations: 100 nM and 1000 nM (sheet 'Samples'), CATDS: 0.104926252845552; n = 1"}, "MAP2K1": {"tested_on": "MAP2K1", "details": "read-out: apparent Kd; compound concentrations: 100 nM and 1000 nM (sheet 'Samples'), CATDS: 9.3485581268639997E-2; n = 1"}, "NCL": {"tested_on": "NCL", "details": "read-out: apparent Kd; compound concentrations: 100 nM and 1000 nM (sheet 'Samples'), CATDS: 9.6162289206332394E-2; n = 1"}, "NNT": {"tested_on": "NNT", "details": "read-out: apparent Kd; compound concentrations: 100 nM and 1000 nM (sheet 'Samples'), CATDS: 0.104881561069948; n = 1"}, "RIOK2": {"tested_on": "RIOK2", "details": "read-out: apparent Kd; compound concentrations: 100 nM and 1000 nM (sheet 'Samples'), CATDS: 9.3979230016613804E-2; n = 1"}, "ATM": {"tested_on": "ATM", "details": "read-out: apparent Kd; compound concentrations: 100 nM and 1000 nM (sheet 'Samples'), CATDS: 0.20840274799776901; n = 1"}, "CDC42BPG": {"tested_on": "CDC42BPG", "details": "read-out: apparent Kd; compound concentrations: 100 nM and 1000 nM (sheet 'Samples'), CATDS: 7.2395541627420706E-2; n = 1"}, "CLK1": {"tested_on": "CLK1", "details": "read-out: apparent Kd; compound concentrations: 100 nM and 1000 nM (sheet 'Samples'), CATDS: 0.111342996670081; n = 1"}, "CLK2": {"tested_on": "CLK2", "details": "read-out: apparent Kd; compound concentrations: 100 nM and 1000 nM (sheet 'Samples'), CATDS: 0.14537230764377601; n = 1"}, "CLK4": {"tested_on": "CLK4", "details": "read-out: apparent Kd; compound concentrations: 100 nM and 1000 nM (sheet 'Samples'), CATDS: 9.3990878908875697E-2; n = 1"}, "DDX3X;DDX3Y": {"tested_on": "DDX3X;DDX3Y", "details": "read-out: apparent Kd; compound concentrations: 100 nM and 1000 nM (sheet 'Samples'), CATDS: 7.1763596621612302E-2; n = 1"}, "FLT3": {"tested_on": "FLT3", "details": "read-out: apparent Kd; compound concentrations: 100 nM and 1000 nM (sheet 'Samples'), CATDS: 0.113809183908987; n = 1"}, "RIPK3": {"tested_on": "RIPK3", "details": "read-out: apparent Kd; compound concentrations: 100 nM and 1000 nM (sheet 'Samples'), CATDS: 7.33471794094432E-2; n = 1"}, "MAPK14": {"tested_on": "MAPK14", "details": "read-out: apparent Kd; compound concentrations:100 nM and 1000 nM (sheet 'Samples'); n = 1"}, "MAPKAPK2": {"tested_on": "MAPKAPK2", "details": "read-out: apparent Kd; compound concentrations:100 nM and 1000 nM (sheet 'Samples'); n = 1"}, "PRKD2": {"tested_on": "PRKD2", "details": "read-out: apparent Kd; compound concentrations:100 nM and 1000 nM (sheet 'Samples'); n = 1"}, "TNIK": {"tested_on": "TNIK", "details": "read-out: apparent Kd; compound concentrations:100 nM and 1000 nM (sheet 'Samples'); n = 1"}, "DAPK3": {"tested_on": "DAPK3", "details": "read-out: apparent Kd; compound concentrations:100 nM and 1000 nM (sheet 'Samples'); n = 1"}, "PIK3CG": {"tested_on": "PIK3CG", "details": "read-out: apparent Kd; compound concentrations:100 nM and 1000 nM (sheet 'Samples'); n = 1"}, "PKN3": {"tested_on": "PKN3", "details": "read-out: apparent Kd; compound concentrations:100 nM and 1000 nM (sheet 'Samples'); n = 1"}, "PRKD3": {"tested_on": "PRKD3", "details": "read-out: apparent Kd; compound concentrations:100 nM and 1000 nM (sheet 'Samples'); n = 1"}, "[1]": {"details": "compound concentrations:100 nM and 1000 nM (sheet 'Samples')"}}, "note": "Where two headings read alike, the source gives them in different places."}
{"smiles": "Cl.c1ccc(-c2n[nH]cc2-c2ccnc(-c3ccc(CN4CCOCC4)cc3)c2)nc1", "note": "[GW776245A]", "values": [{"measurement": "potency estimated from few doses", "setting": "ACVR1B", "result": 335, "unit": "nM"}, {"measurement": "potency estimated from few doses", "setting": "NQO2", "result": 243, "unit": "nM"}, {"measurement": "potency estimated from few doses", "setting": "RIPK2", "result": 1080, "unit": "nM"}, {"measurement": "potency estimated from few doses", "setting": "TESK2", "result": 1580, "unit": "nM"}, {"measurement": "potency estimated from few doses", "setting": "TGFBR1", "result": 51.8, "unit": "nM"}, {"measurement": "potency estimated from few doses", "setting": "TGFBR2; [1]", "result": 1230, "unit": "nM"}]}
{"smiles": "COc1ccc(C)c(Nc2ccnc(Nc3ccc(-c4cnc[nH]4)cc3)n2)c1.Cl", "note": "[GW784041A]", "values": [{"measurement": "potency estimated from few doses", "setting": "ACVR1; CATDS: 0.125244350144667", "result": 1190, "unit": "nM"}, {"measurement": "potency estimated from few doses", "setting": "ACVR2B", "result": 1600, "unit": "nM"}, {"measurement": "potency estimated from few doses", "setting": "AKT1", "result": 2370, "unit": "nM"}, {"measurement": "potency estimated from few doses", "setting": "AKT2", "result": 1820, "unit": "nM"}, {"measurement": "potency estimated from few doses", "setting": "DDR2", "result": 1910, "unit": "nM"}, {"measurement": "potency estimated from few doses", "setting": "ERBB3", "result": 1630, "unit": "nM"}, {"measurement": "potency estimated from few doses", "setting": "MAP2K1", "result": 2060, "unit": "nM"}, {"measurement": "potency estimated from few doses", "setting": "NCL", "result": 1940, "unit": "nM"}, {"measurement": "potency estimated from few doses", "setting": "NNT", "result": 1630, "unit": "nM"}, {"measurement": "potency estimated from few doses", "setting": "RIOK2", "result": 2040, "unit": "nM"}]}
{"smiles": "CCS(=O)(=O)c1ccc(OC)c(Nc2ncc(-c3cccc(C(C)=O)c3)o2)c1", "note": "[GW621431X]", "values": [{"measurement": "potency estimated from few doses", "setting": "ACVR1; CATDS: 9.7395071504851799E-2", "result": 882, "unit": "nM"}, {"measurement": "potency estimated from few doses", "setting": "ATM", "result": 232, "unit": "nM"}, {"measurement": "potency estimated from few doses", "setting": "CDC42BPG", "result": 2020, "unit": "nM"}, {"measurement": "potency estimated from few doses", "setting": "CLK1", "result": 661, "unit": "nM"}, {"measurement": "potency estimated from few doses", "setting": "CLK2", "result": 405, "unit": "nM"}, {"measurement": "potency estimated from few doses", "setting": "CLK4", "result": 958, "unit": "nM"}, {"measurement": "potency estimated from few doses", "setting": "DDX3X;DDX3Y", "result": 2090, "unit": "nM"}, {"measurement": "potency estimated from few doses", "setting": "FLT3", "result": 633, "unit": "nM"}, {"measurement": "potency estimated from few doses", "setting": "RIPK3", "result": 1930, "unit": "nM"}, {"measurement": "potency estimated from few doses", "setting": "TGFBR2; compound concentrations: 100 nM and 1000 nM (sheet 'Samples'), CATDS: 0.12096887154144", "result": 562, "unit": "nM"}]}
{"smiles": "Nc1nc(-c2cccc(Cl)c2)c(-c2ccc3ncccc3n2)s1", "note": "[GW780159X]", "values": [{"measurement": "potency estimated from few doses", "setting": "ACVR1B", "result": 1.63, "unit": "nM"}, {"measurement": "potency estimated from few doses", "setting": "MAPK14", "result": 1440, "unit": "nM"}, {"measurement": "potency estimated from few doses", "setting": "MAPKAPK2", "result": 1000, "unit": "nM"}, {"measurement": "potency estimated from few doses", "setting": "PRKD2", "result": 815, "unit": "nM"}, {"measurement": "potency estimated from few doses", "setting": "TNIK", "result": 2040, "unit": "nM"}]}
{"smiles": "COc1ccc(-c2cc(-c3c[nH]nc3-c3ccccn3)ccn2)cc1", "note": "[GW679410X]", "values": [{"measurement": "potency estimated from few doses", "setting": "ACVR1B", "result": 686, "unit": "nM"}, {"measurement": "potency estimated from few doses", "setting": "NQO2", "result": 168, "unit": "nM"}, {"measurement": "potency estimated from few doses", "setting": "TGFBR1", "result": 170, "unit": "nM"}, {"measurement": "potency estimated from few doses", "setting": "TGFBR2; [1]", "result": 1290, "unit": "nM"}, {"measurement": "potency estimated from few doses", "setting": "TNIK", "result": 1140, "unit": "nM"}]}
{"smiles": "Cc1csc(-c2nc(Nc3ccncc3)c3ccccc3n2)n1", "note": "[GW869640X]", "values": [{"measurement": "potency estimated from few doses", "setting": "ACVR1B", "result": 17.6, "unit": "nM"}, {"measurement": "potency estimated from few doses", "setting": "DAPK3", "result": 1290, "unit": "nM"}, {"measurement": "potency estimated from few doses", "setting": "PIK3CG", "result": 1460, "unit": "nM"}, {"measurement": "potency estimated from few doses", "setting": "PKN3", "result": 939, "unit": "nM"}, {"measurement": "potency estimated from few doses", "setting": "PRKD2", "result": 191, "unit": "nM"}, {"measurement": "potency estimated from few doses", "setting": "PRKD3", "result": 504, "unit": "nM"}, {"measurement": "potency estimated from few doses", "setting": "TGFBR2; [1]", "result": 750, "unit": "nM"}]}
